# Screening results (PubChem)
# Rows were chosen to be rich in hits. Some 3% of all compounds tested hit in one or more screens of this group.
# IMPase inh: IMPase inhibition in cells; 120,000 tested, under 10 active; AID 901; CHO-M1 cells, IP1 accumulation, HTRF TR-FRET ratio; inhibition (IP1 accumulation), % at 46.1 µM; active means well fitted curve in the direction sought with a large enough effect in the signal ratio, not every such curve was filed as active; inconclusive means small, poorly fitted or top-dose-only effect, or a change in a side signal; inactive means no such curve, though single readings can be large or run the other way; the % refers to the signal ratio;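 further: cells stimulated with carbachol in lithium chloride buffer; plate controls were DMSO basal wells for no effect and reference inhibitor wells for full effect; higher means more IMPase inhibition seen as more IP1 and lower FRET ratio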
#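 CHO-M1, 2000 cells/well, cultured 16–30 h; cpd up to 46 uM; carbachol (50 uM solution, stimulation buffer w/ 50 mM LiCl, pH 7.4), 30 min 37C; IP-One TR-FRET, 10 min RT; Ex 320/Em 665, 620; Hill-fit AC50.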
# 15-hLO-2 inh: 15-hLO-2 (ALOX15B) enzyme inhibition; O15296; purified 15hLO-2, xylenol orange hydroperoxide absorbance; Potency, µM (top dose mostly 57.1 µM), for inactives: at the highest dose activity change, negative = inhibition, most hits filed as inhibitors; hit rate 0.56% among 110,000; further: potency means the concentration at half of the fitted maximal effect; nearly all actives have a fitted effect of over 60% in size
# Target sequence (O15296 whole entry, looked up): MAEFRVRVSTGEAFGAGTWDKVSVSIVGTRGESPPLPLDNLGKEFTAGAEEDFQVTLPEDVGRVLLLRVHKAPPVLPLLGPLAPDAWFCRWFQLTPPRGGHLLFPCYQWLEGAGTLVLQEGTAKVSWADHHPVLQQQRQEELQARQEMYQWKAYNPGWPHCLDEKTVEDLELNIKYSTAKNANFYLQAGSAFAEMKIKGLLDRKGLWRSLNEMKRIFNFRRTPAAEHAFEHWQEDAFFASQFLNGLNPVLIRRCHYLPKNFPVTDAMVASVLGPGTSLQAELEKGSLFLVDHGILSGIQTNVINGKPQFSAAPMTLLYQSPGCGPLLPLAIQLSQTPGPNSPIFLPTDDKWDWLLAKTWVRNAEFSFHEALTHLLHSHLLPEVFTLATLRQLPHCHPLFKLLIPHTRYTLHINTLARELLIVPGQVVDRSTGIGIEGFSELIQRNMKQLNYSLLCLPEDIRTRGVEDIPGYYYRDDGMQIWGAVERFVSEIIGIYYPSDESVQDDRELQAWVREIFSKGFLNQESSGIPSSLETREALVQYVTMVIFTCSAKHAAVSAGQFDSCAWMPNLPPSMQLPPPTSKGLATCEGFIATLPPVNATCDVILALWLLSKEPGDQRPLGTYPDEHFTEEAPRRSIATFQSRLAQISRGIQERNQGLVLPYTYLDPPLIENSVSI
#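 Purified human 15hLO-2 (50 nM final) preincubated with compounds 15 min at room temperature in 25 mM Hepes pH 7.5, 0.01% Triton X-100, then 45 uM arachidonic acid added for 90 min; hydroperoxide detected via ferrous/xylenol orange, 573/405 nm absorbance ratio.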
# 12-hLO inh: inhibitors of human 12-lipoxygenase (ALOX12). P18054. purified 12-hLO, xylenol orange hydroperoxide absorbance. hit rate 0.12% among 150,000. Potency, µM (titrated, usually from 57.1 µM), for the others: at the top dose activity change, negative = inhibition, actives largely listed as inhibitors. AID 1452; further: potency means the concentration at half of the fitted maximal effect; nearly all actives have a fitted effect of over 55% in size
#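 Xylenol orange chromogenic assay: hydroperoxide from 12hLO oxidises Fe(II), giving red-shifted Fe(III)-XO absorbance. Conditions: 150 nM enzyme, 40 uM arachidonic acid, 25 mM Hepes pH 7.0, 0.01% Triton X-100, 30 min, room temperature.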
# PNC assembly inh: perinucleolar compartment assembly inhibition. activity change (PNC), negative = inhibition, % at 10 µM. hit rate 3.1% among 140,000. PC3M PTB-GFP, PNC prevalence imaging, 16 h; hits give low values;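 active means readout at or below -70, meaning at least 70% loss of cells showing the perinucleolar compartment, a nuclear body marking cancer cells; inconclusive means readout between -30 and a set limit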;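 further: plate controls were DMSO wells for no effect and camptothecin positive control wells for full effect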
#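 PC3M cells stably expressing PTB-GFP, 750–1000 cells/well, treated 16 h at 37 °C with compound (23 nl of library stock), in duplicate. After paraformaldehyde fixation and Hoechst stain, imaged at 20x; PNC prevalence scored by image analysis.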
# An asterisk follows results filed as active; ? = inconclusive; nt = not tested or not shown; [ ] = another dose, or the depositor's remark. Unless noted, the call rests on the fitted dose curve; in most records, active means well fitted curve in the direction sought with a large enough effect; inconclusive means small, poorly fitted or top-dose-only effect, or another doubt; inactive means no such curve, though single readings can be large; an effect the other way counts as inactive or inconclusive. Unless noted, on the % scale 0 is the no-effect control and ±100 the full control effect.
SMILES,IMPase inh,15-hLO-2 inh,12-hLO inh,PNC assembly inh
CC1CC(C)CN(C(=S)Nc2ccc3nc4n(c(=O)c3c2)CCCCC4)C1 (configuration not stated),nt,nt,-1%,-15
CCOc1ccccc1C(=O)Nc1nnc(CC)s1,3,nt,2%,1
COCCCNC(=O)c1ccccc1SC,9,-1%,-3%,-107*
COc1ccc(C2CC(C(F)(F)F)n3ncc(C(=O)NCc4cccnc4)c3N2)cc1OC (configuration not stated),-7,0%,2%,-82*
O=C(Nc1cccc(C(F)(F)F)c1)Nc1ccc(N2CCCC2)c(S(=O)(=O)Nc2ccccc2Cl)c1,nt,nt,-6%,18
Cc1ccc(NC(=O)/C=C/c2ccc([N+](=O)[O-])s2)c(C)c1,6,nt,-3%,-98*
CCc1ccc(NC(=O)N2c3ccccc3Sc3ccccc32)cc1,-1,nt,nt,nt
Nc1nc2ccccc2n1C(=O)CCc1ccccc1,-7,18%,5%,-87*
Cc1cccc(N2CCN(CCCNC(=O)c3nnc(Cc4c(F)cccc4Cl)o3)CC2C)c1 (configuration not stated),1,nt,nt,nt
O=C(O)CCc1nn2cc(-c3ccccc3)nc2[nH]c1=O,?,nt,1%,-100*
Cc1cc(C)n2c(-c3ccccc3Cl)nnc2n1,nt,nt,1%,-109*
COc1ccc(C(=O)NNC(=O)c2ccccc2[N+](=O)[O-])cc1Br,nt,nt,2%,3
CCCN(CCC)S(=O)(=O)c1ccc(NS(=O)(=O)c2ccc(F)cc2)cc1,3,-2%,-18%,6
c1ccc(-c2ncnc3nc4n(c23)CCC4)cc1,-3,3%,-7%,-26
O=C(N/N=C/c1ccc(O)cc1)c1nc(-c2ccccc2)n(-c2ccccc2)n1,nt,nt,-3%,-100*
Cn1c(=O)c(NCCO)c2c3c(cccc31)C(=O)c1ccccc1-2,-9,-10%,-1%,-123*
CCOC(=O)C1CCN(S(=O)(=O)c2ccc(C(C)=O)cc2)CC1,1,nt,-2%,-100*
COc1cc(NCC[C@@H]2CCCCN2)c2ncccc2c1,nt,7%[11.4 µM],-1%[11.4 µM],nt
CCOc1ccc(NC(=O)Cn2c(=O)n(-c3ccc(C)cc3)c(=O)c3cc(OC)c(OC)cc32)cc1,3,nt,nt,nt
CC1(C)Cc2c(c(N3CCOCC3)nc3sc4c(NCc5ccccc5)nnnc4c23)CS1,1,-25%,-6%,20
N#C/C(=C/c1ccc(N2CCCCC2)o1)C(=O)Nc1ccc(Cl)cc1,-1,-21%,-4%,-123*
O=S(=O)(c1cc(Cl)cc(Cl)c1)N1CCCC1c1nc2ccccc2s1 (configuration not stated),0,nt,1%,-100*
O=C(COc1ccccc1)N1CCc2ccccc21,nt,nt,4%,-82*
O=[N+]([O-])/C=C\c1cc2ccccc2[nH]1,nt,-10%[11.4 µM],-5%[11.4 µM],nt
Cc1nc(NC(=O)c2ccccc2)sc1-c1csc(Nc2ccc(F)cc2)n1,5,-20%,-22%,-100*
SMILES,IMPase inh,15-hLO-2 inh,12-hLO inh,PNC assembly inh
CC1CN(c2oc(COc3ccc(Cl)cc3Cl)nc2C#N)CC(C)O1 (configuration not stated),3,nt,-10%,-100*
COc1ccccc1NC(=S)NCCc1ccc(Cl)cc1,0,?,14µM*,74
COC(=O)C1CC(=O)c2ccsc2C1 (configuration not stated),nt,nt,-2%,-109*
c1cnc2ccc(C(c3nnnn3C3CCCC3)N3CCSCC3)cc2c1 (configuration not stated),6,nt,7%,-119*
COc1cccc(/C=N/NC(=O)CN2CC(c3ccccc3)CC2=O)c1O (configuration not stated),nt,nt,-4%,25
CCCn1c(N)c(C(=O)CSc2nnc(Cc3ccccc3)o2)c(=O)n(C)c1=O,13,nt,29%,-100*
CC1CCCN(C(=O)C(Cc2ccccc2)n2cccc2)C1 (configuration not stated),5,-9%,-4%,21
Fc1ccc2[nH]c3c(N4CCN(c5ccccc5)CC4)ncnc3c2c1,24,51%,-9%,-126*
COc1ccc(N2CCN(Cc3nc4c(c(=O)[nH]c(=O)n4C)n3CC(C)=O)CC2)cc1,-1,nt,7%,-90*
O=C(NCc1ccco1)Nc1ccccc1Cl,-4,0%,2%,17
COc1ccc(C2C(Oc3ccccc3)C(=O)N2c2cc(C)ccc2C)cc1OC (configuration not stated),3,-15%,-1%,-89*
CCOC(=O)N1CCN(C(=O)c2ccc(-n3c(C)ccc3C)cc2)CC1,14,nt,2%,-15
Cc1cc(Br)c(NC(=O)CCl)c(Br)c1,nt,nt,5%,-89*
